# Screens from PubChem.
# Hits are enriched below; roughly 2% of the tested compounds scored in any of these assays.
# Granule exo inh: blocks lytic granule exocytosis. TALL-104 LAMP-1 surface exposure, flow cytometry; cells stimulated with thapsigargin and PMA. inhibition, % at 10 µM. 360,000 tested, 0.66% active. AID 651702;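 active means inhibition above about 55%, limit read from the data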
# NR1D1 modulator: modulates human Rev-erb alpha binding to DNA | Rev-erbα–FITC-DNA binding, fluorescence polarization, 90 min | activity, % at 10 µM | 370,000 tested, 0.79% active;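 active means activity above about 14%, limit read from the data; passing the limit was not always enough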;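 further: 0% = DMSO wells with 35 nM protein and 100% = DMSO wells with 750 nM protein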
# ABCB6 inh MLPCN: blocks the human ABCB6 transporter | fluorescence ratio to DMSO, % at 10 µM | AID 602162 | Q9NP58 | 360,000 tested, 0.19% active | K562-ABCB6 porphyrin accumulation, flow cytometry, 1 h; stronger effect = lower value;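 active means fluorescence ratio to DMSO below 75%, the collection mean minus 3 SD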;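 further: signal is porphyrin accumulated inside mitochondria; 100% equals median channel fluorescence of DMSO control wells; lower ratio means ABCB6 inhibition with less porphyrin fluorescence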
# VLA-4 inh: inhibition in a human VLA-4 binding assay; P13612; VLA-4 expressing cells, ligand binding flow cytometry; inhibition, % (about 7 µM as worked out from the volumes in the protocol); 330,000 tested, 0.2% active; in the data active means inhibition above about 50%
# Target sequence (P13612 whole entry, looked up): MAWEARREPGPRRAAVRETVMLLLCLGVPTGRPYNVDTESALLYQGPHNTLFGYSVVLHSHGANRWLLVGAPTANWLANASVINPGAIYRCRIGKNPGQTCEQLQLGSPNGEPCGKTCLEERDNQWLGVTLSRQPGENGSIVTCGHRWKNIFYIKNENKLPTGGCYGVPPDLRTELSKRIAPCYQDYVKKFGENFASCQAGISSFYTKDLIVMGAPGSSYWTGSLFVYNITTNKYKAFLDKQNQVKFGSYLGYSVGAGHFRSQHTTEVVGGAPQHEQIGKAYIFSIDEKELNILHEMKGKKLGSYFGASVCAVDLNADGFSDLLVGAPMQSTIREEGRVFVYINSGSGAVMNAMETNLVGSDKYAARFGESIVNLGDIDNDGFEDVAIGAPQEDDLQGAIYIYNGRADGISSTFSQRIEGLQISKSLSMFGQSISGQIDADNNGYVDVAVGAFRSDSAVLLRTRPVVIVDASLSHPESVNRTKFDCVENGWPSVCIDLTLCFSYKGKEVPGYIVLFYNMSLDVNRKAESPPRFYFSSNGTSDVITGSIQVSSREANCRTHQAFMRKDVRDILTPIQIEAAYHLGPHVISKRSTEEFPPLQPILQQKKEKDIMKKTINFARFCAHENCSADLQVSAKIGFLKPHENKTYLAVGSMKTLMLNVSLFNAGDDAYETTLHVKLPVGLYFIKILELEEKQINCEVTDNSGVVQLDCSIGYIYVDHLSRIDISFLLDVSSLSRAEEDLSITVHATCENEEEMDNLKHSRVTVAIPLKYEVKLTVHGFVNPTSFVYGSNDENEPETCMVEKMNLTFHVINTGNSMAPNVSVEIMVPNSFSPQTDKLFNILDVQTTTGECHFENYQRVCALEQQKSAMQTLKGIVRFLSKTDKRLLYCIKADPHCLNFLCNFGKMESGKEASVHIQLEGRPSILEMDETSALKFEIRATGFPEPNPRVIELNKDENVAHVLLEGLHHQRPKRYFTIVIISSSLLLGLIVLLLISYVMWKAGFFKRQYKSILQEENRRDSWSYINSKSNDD
# PG9 binder: PG9 antibody binding by small molecule; TR-FRET gp120-PG9 antibody binding; inhibition, % at 6.7 µM; 360,000 tested, 0.43% active; in the data active means inhibition above about 8.5%
# Exocytosis CP01: blocks lytic granule exocytosis; shares compounds with Granule exo inh; TALL-104 cells, LAMP-1 externalization, flow cytometry; stimulated with PMA plus thapsigargin; inhibition, % at 10 µM; 1,500 tested, 11% active; in the data active means inhibition above about 60%;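 further: 0% = stimulated vehicle wells and 100% = unstimulated wells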
# * hit, by the source's call; i = inactive; nt = no result given.
SMILES,Granule exo inh,NR1D1 modulator,ABCB6 inh MLPCN,VLA-4 inh,PG9 binder,Exocytosis CP01
CC1(C(=O)N2CCC(Oc3cccnc3)CC2)CC1,nt,2.5,nt,nt,nt,nt
CN(CC1CCN(CCc2cccc(C(F)(F)F)c2)CC1)C(=O)c1ccccc1,56.1*,-1.9,93.0,-0.5,0.1,-12.1
CC(=O)c1cc(-c2ccc3[nH]ccc3c2)c(=O)n2c1CCC2,nt,-1.8,nt,nt,nt,nt
O=C(Nc1cccc2ccccc12)c1ccco1,10.5,2.1,96.0,nt,-0.4,nt
COc1ccccc1Nc1nc(NCc2ccco2)c2ccccc2n1,98.9*,-1.3,97.0,5.8,0.0,22.9
O=C(CN1c2cccc3cccc(c23)S1(=O)=O)NCc1ccc(Cl)cc1,3.0,-2.3,102.0,-3.5,-1.4,nt
Cc1ccc(-c2cc(C(=O)NN=Cc3ccc(N(C)C)cc3)[nH]n2)cc1C,nt,-26.4,nt,nt,nt,nt
O=C(CSc1nc2ccccc2nc1N1CCCC1)N1CCN(C(c2ccccc2)c2ccccc2)CC1,nt,-7.7,nt,nt,nt,nt
CCOC(=O)[C@@H]1CSCCS(=O)(=O)N1Cc1ccc(C(F)(F)F)cc1,nt,2.4,nt,nt,-0.9,nt
O=C(Nc1nc(-c2ccco2)cs1)c1ccccc1,70.9*,-6.8,102.0,-17.2,-1.7,-12.5
COc1cc2c(-c3ccc(O)cc3)nc3c(c(C)nn3-c3ccccc3)c2cc1OC,2.8,13.0,98.0,-3.5,0.1,nt
CCOc1ccc(C2Nc3cccc4cccc(c34)N2)cc1OC,55.5*,-6.5,120.0,3.6,-6.9,-9.2
CC1=C[C@]2(CN(CC3CC3)C3=N[C@H](c4ccccc4)CC(=O)N32)n2c(=O)n(-c3ccccc3)c(=O)n2C1,nt,-3.4,nt,nt,nt,nt
O=C(NCC(c1ccccc1)c1ccccc1)[C@H](Cc1c[nH]c2ccccc12)NC1(C(=O)NC2CCCCC2)CCCC1,nt,-7.0,nt,nt,nt,nt
Cc1ccc2c(c1)C1CS(=O)(=O)N(CC(C)C)CN1C2 (configuration not stated),nt,2.2,nt,nt,nt,nt
c1ccc(CNc2nc(N3CCN(Cc4ccccc4)CC3)nc3ccccc23)cc1,101.0*,5.2,99.0,2.9,-0.2,24.3
O=C(CN1CCC(C(=O)c2ccc3c(c2)OCCO3)CC1)Nc1ccccc1C(F)(F)F,88.5*,5.1,95.0,-0.2,0.3,-3.0
Cc1occc1-c1nnc(SCC(=O)N2CCN(c3ncccn3)CC2)n1-c1ccccc1,nt,0.7,nt,nt,nt,nt
CC1CCN(S(=O)(=O)c2ccc(Cl)s2)CC1,-4.1,7.6,96.0,3.7,2.2,nt
CCC(C)[C@H](NC(=O)NCc1ccccc1)C(=O)O (some centres not stated),99.8*,0.8,93.0,19.3,0.6,-11.1
Cc1cccc(-n2c(C)c(-c3ccccc3)[nH]c2=S)c1,5.6,0.5,88.0,14.7,2.8,nt
CC(=O)OCCCN(C)CC/C=C1/c2ccccc2CSc2ccccc21,61.7*,1.8,98.0,-12.6,-0.5,-14.6
O=C(Nc1cccc(F)c1)OCCCN1CCC2(CCC(c3ccccc3)CC2)C1 (configuration not stated),nt,6.2,nt,nt,nt,nt
Cc1cccc2nc(-c3ccccc3)c(-c3ccc(CN4CCC(n5cc(-c6ccccc6)[nH]c5=O)CC4)cc3)nc12,nt,6.2,nt,nt,1.4,nt
COC(=O)c1c(-c2ccccc2)csc1N,-0.6,2.2,87.0,-0.2,-1.2,nt
SMILES,Granule exo inh,NR1D1 modulator,ABCB6 inh MLPCN,VLA-4 inh,PG9 binder,Exocytosis CP01
CCCCc1c(-c2ccccc2OC)ncn1Cc1ccccc1Cl,nt,0.8,nt,nt,0.0,nt
Cc1cc(C(=O)N2CCN(S(=O)(=O)c3ccccc3C#N)CC2)c(C)o1,18.4,7.0,103.0,10.2,-0.3,nt
Oc1ccccc1Nc1nc(NCc2ccccc2)c2ccccc2n1,67.8*,-4.8,102.0,10.9,1.4,66.2*
COC(=O)[C@H](Cc1c[nH]c2ccccc12)NC(=O)CCCc1c[nH]c2ccccc12,74.2*,9.3,94.0,16.3,-0.2,-11.9
CCOc1ccc2[nH]c(C)c(CN3CCN(C)CC3)c(=O)c2c1,68.5*,2.0,95.0,8.1,-0.4,-11.3
Cc1ccc(NS(=O)(=O)c2cc3c(cc2Cl)NC(=O)CO3)cc1C,nt,-1.3,nt,nt,nt,nt
CCN1CCN(c2ccc(NC(=O)CCc3c(C)nc4c(-c5ccccc5)c(C)nn4c3C)cc2)CC1,56.1*,0.7,97.0,-12.3,-1.5,28.2
CN(C)CCCNc1ncnc2oc(-c3ccccc3)c(-c3ccccc3)c12,58.9*,8.6,96.0,16.7,-1.7,4.3
COCOCCn1cc(CN2CCS(=O)(=O)N(Cc3ccc(-c4ccc(Cl)c(Cl)c4)cc3)C(C(C)C)C2=O)nn1 (configuration not stated),57.3*,0.9,91.0,nt,-0.1,33.3
COC(=O)CCS(=O)(=O)c1nc(-c2ccccc2)cc(C(F)(F)F)n1,86.9*,nt,99.0,27.9,nt,20.1
COC(=O)[C@]12C[C@H](CC(=O)NCCC(C)C)C(=O)N(Cc3ccccc3)C1=C[C@H](C1CCCC1)O[C@@H]2C,nt,-4.6,nt,nt,0.5,nt
Cn1c(=O)c(N)c2c3c(c(Br)ccc31)C(=O)c1ccccc1-2,85.9*,20.4,104.0,-0.6,-4.8,68.4*
CSc1scc2c1-c1nc(SCC(=O)C(C)(C)C)ncc1CC2,73.8*,6.8,97.0,25.1,-1.6,-11.2
O=C(Nc1ccccc1-c1nc2ccccc2s1)c1ccco1,70.7*,5.0,98.0,-1.5,7.1,-1.7
COc1cc2c(cc1O)CC[n+]1cc3c(OC)c(OC)ccc3cc1-2,-0.7,0.8,98.0,5.2,-10.6,nt
Fc1ccc(CN2CCN(c3ncnc4scc(-c5ccccc5)c34)CC2)cc1,74.5*,3.1,97.0,-42.5,-1.2,-5.2
C[C@H](CO)N1C[C@H](C)[C@@H](CN(C)S(=O)(=O)c2ccc(F)cc2)Oc2c(NC(=O)c3ccncc3)cccc2C1=O,92.2*,1.1,98.0,nt,1.7,-15.9
CCn1c(SCc2ccccc2Cl)nnc1-c1ccccc1OC,nt,-4.5,nt,nt,nt,nt
COC(=O)C(Cc1c[nH]c2ccccc12)NC(=O)C(=O)c1c[nH]c2ccccc12 (configuration not stated),59.0*,-0.5,98.0,-4.1,-1.0,-11.7
Cc1ccc(Nc2nc(NCc3ccco3)c3ccccc3n2)cc1,69.3*,6.1,98.0,1.4,-1.5,66.8*
